Laboratory results published in PubChem BioAssay (Tox21).
Inconclusive results are not listed. Where a call stands in place of a potency, no number is given. Activity calls are given as the source filed them. Calls follow the shape of the full dose curve.

Test: qHTS assay to identify small molecule agonists of the AP-1 signaling pathway (AID 1159526)
Conditions: ME-180 (cervical carcinoma) AP-1-bla reporter, beta-lactamase FRET ratio, 5 h; series mostly up to 76.8 µM

Row | SMILES | Potency
1 | C=CC[N+](C)(C)CC=C | inactive
2 | CC1(C)NC(=O)NC1=O | inactive
3 | CN(C)c1ccc(O)c2c1C[C@H]1C[C@H]3[C@H](N(C)C)C(=O)C(C(N)=O)=C(O)[C@@]3(O)C(=O)C1=C2O | inactive
4 | O=C(O)/C=C/C(=O)O | inactive
5 | C=C(C)CNCC | inactive
6 | C=C(C)[C@H]1CC=C(C)C(=O)C1 | inactive
7 | O=[N+]([O-])c1ccc2nc[nH]c2c1 | inactive
8 | O=C(O)c1cc2ccccc2cc1O | inactive
9 | C[C@]12CCC(=O)C=C1CC[C@@H]1[C@@H]2[C@@H](O)C[C@@]2(C)[C@H]1CC[C@]2(O)C(=O)CO | inactive
10 | CCNc1cccc(C)c1 | inactive
11 | CC(CCl)OP(=O)(OC(C)CCl)OC(C)CCl (stereo unspecified) | inactive
12 | O=C(O)c1ccc(S(=O)(=O)N(Cl)Cl)cc1 | inactive
13 | O=C(O)CCCCCCCCC(=O)O | inactive
14 | CC(C)(C)c1cc(Cc2cc(C(C)(C)C)c(O)c(C(C)(C)C)c2)cc(C(C)(C)C)c1O | inactive
15 | CCCCCCCO | inactive
16 | C[C@]12CC[C@@H]3c4ccc(O)cc4CC[C@H]3[C@@H]1C[C@@H](O)[C@@H]2O | inactive
17 | CCNC(=S)NCC | inactive
18 | OCc1ccccc1 | inactive
19 | COc1ccc(CCC(C)=O)cc1 | inactive
20 | Clc1ccccn1 | inactive
21 | C[Si]1(C)O[Si](C)(C)O[Si](C)(C)O[Si](C)(C)O1 | inactive
22 | C=C(C)C(=O)OCC(C)C | inactive
23 | O=C(OCC1CCC2OC2C1)C1CCC2OC2C1 (stereo unspecified) | inactive
24 | CNC(=S)N(C)C | inactive
25 | Brc1ccc(Br)c(Br)c1 | inactive
26 | COc1ccccc1OCC(O)CO (stereo unspecified) | inactive
